{
  "source": "PubChem BioAssay AID504861",
  "about": "(Broad Institute, 2011)",
  "note": "Out of some 1,200 compounds screened, about 290 (24%) were called active. Not shown: some 3% with an inconclusive outcome.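 The calls were made as follows: active = compounds lowering cell viability signal with fitted half-maximal concentration at most ten times their highest tested concentration; inconclusive = flat fit with 30 to 70% signal loss, or poor fit; inactive = the rest.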 Not all results are given here. Entries with a potency or affinity are not part of this list.",
  "data": [
    {"experiment": "HEK293T cell viability reduction, dose response, cytotoxicity control for LMP1 NF-kB inhibitor project, CellTiter-Glo luminescence, cherry-picks (AID 504861)", "conditions": "CellTiter-Glo ATP luminescence, 48 h; series mostly up to 26 µM; activity change, negative = cytotoxicity: at the top concentration", "values": [
      {"smiles": "CCn1c2ccccc2c2cc(/C=N/NC(=O)c3ccncc3)ccc21", "activity change, negative = cytotoxicity": "10.8% (inactive)"},
      {"smiles": "COc1ccc(CCNC(=O)c2nnn(-c3ccc4c(c3)OCCO4)c2N)cc1OC", "activity change, negative = cytotoxicity": "-3.16% (inactive)"},
      {"smiles": "CNS(=O)(=O)c1cccc(C(=O)OCC(=O)c2ccc3c(c2)OCCO3)c1", "activity change, negative = cytotoxicity": "4.41% (inactive)"},
      {"smiles": "O=C(c1noc2c1CCCC2)N1CCCCC1", "activity change, negative = cytotoxicity": "2.78% (inactive)"},
      {"smiles": "CC[C@H]1OC(=O)[C@H](C)[C@@H](O[C@H]2C[C@@](C)(OC)[C@@H](O)[C@H](C)O2)[C@H](C)[C@@H](O[C@@H]2O[C@H](C)C[C@H](N(C)C)[C@H]2O)[C@](C)(O)C[C@@H](C)C(=NOCOCCOC)[C@H](C)[C@@H](O)[C@]1(C)O", "activity change, negative = cytotoxicity": "1.19% (inactive)"},
      {"smiles": "COc1cc2c(cc1OC)-c1cc(Nc3ccc4c(c3)OCCO4)nc(=O)n1CC2", "activity change, negative = cytotoxicity": "35.8% (inactive)"},
      {"smiles": "Cc1nc2ncccn2c1-c1csc(Nc2ccccc2)n1", "activity change, negative = cytotoxicity": "3.33% (inactive)"},
      {"smiles": "CCOC(=O)C1=C(C)NC(C)=C(C(=O)OCC)C1c1cn(-c2ccccc2)nc1-c1ccco1", "activity change, negative = cytotoxicity": "9.17% (inactive)"},
      {"smiles": "COCCn1c(SCCN2CCOCC2)nc2c1c(=O)[nH]c(=O)n2C", "activity change, negative = cytotoxicity": "-5.1% (inactive)"},
      {"smiles": "Cc1cccc(NC(=O)c2cnc3ccccn3c2=O)c1", "activity change, negative = cytotoxicity": "11.3% (inactive)"},
      {"smiles": "CC(C)c1nnc(NC(=O)c2ccc(N3C(=O)CCC3=O)cc2)s1", "activity change, negative = cytotoxicity": "9.62% (inactive)"},
      {"smiles": "COc1ccc(-n2c(SCC(=O)Nc3cc(C)on3)nc3c(c2=O)SCC3)cc1", "activity change, negative = cytotoxicity": "6.53% (inactive)"},
      {"smiles": "COc1cc(/C=C2/SC(=S)N(Cc3ccccc3)C2=O)ccc1OCC(=O)O", "activity change, negative = cytotoxicity": "1.52% (inactive)"},
      {"smiles": "COc1ccc(/C=N/N=C/c2ccc(OC)c(OC)c2)cc1OC", "activity change, negative = cytotoxicity": "13.3% (inactive)"},
      {"smiles": "CCOCCCn1c(=S)[nH]c2ncccc2c1=O", "activity change, negative = cytotoxicity": "21.6% (inactive)"},
      {"smiles": "O=c1c2c(nc3c(-c4ccc(Cl)cc4)c[nH]n13)CCCC2", "activity change, negative = cytotoxicity": "-9.92% (inactive)"},
      {"smiles": "CC(=NNC(=S)N1CCCCCC1)c1cccc2cccnc12", "activity change, negative = cytotoxicity": "-5.32% (inactive)"},
      {"smiles": "CC1=C(CC(=O)O)c2cc(F)ccc2C1=Cc1ccc(S(C)(=O)=O)cc1", "activity change, negative = cytotoxicity": "0.041% (inactive)"},
      {"smiles": "COc1ccc(OC)c(CCNC(=O)CCn2nc(C)c3c(C)n(-c4ccccc4)nc3c2=O)c1", "activity change, negative = cytotoxicity": "3.9% (inactive)"},
      {"smiles": "COCCn1c(C)cc(C(=O)COC(=O)C23CC4CC(CC(O)(C4)C2)C3)c1C", "activity change, negative = cytotoxicity": "3.31% (inactive)"},
      {"smiles": "CC1CCc2nc(N)c(C#N)c(-c3cccnc3)c2C1", "note": "(stereo unspecified)", "activity change, negative = cytotoxicity": "-2.74% (inactive)"},
      {"smiles": "N#CCN(N=Nc1ccccc1)c1ccccc1", "activity change, negative = cytotoxicity": "-6.12% (inactive)"},
      {"smiles": "CC(NC(=O)CCOc1ccccc1)c1ccccc1", "note": "(stereo unspecified)", "activity change, negative = cytotoxicity": "1.19% (inactive)"},
      {"smiles": "C[C@@H](OC(=O)c1[nH]cnc1C(=O)N1CCc2ccccc2C1)c1ccccc1", "activity change, negative = cytotoxicity": "-0.366% (inactive)"},
      {"smiles": "COc1cccc(-c2nnc(NC(=O)c3ccc(S(=O)(=O)N(CC(C)C)CC(C)C)cc3)o2)c1", "activity change, negative = cytotoxicity": "1.48% (inactive)"},
      {"smiles": "CCn1c2ccccc2c2cc(/C=N/n3cnnc3)ccc21", "activity change, negative = cytotoxicity": "-7.83% (inactive)"},
      {"smiles": "C=CC[N+](C)(C)C/C(Cl)=C(\\Cl)c1ccccc1", "activity change, negative = cytotoxicity": "7.76% (inactive)"},
      {"smiles": "O=[N+]([O-])c1ccc(Cl)c(S(=O)(=O)NCC2CCCO2)c1", "note": "(stereo unspecified)", "activity change, negative = cytotoxicity": "6.06% (inactive)"},
      {"smiles": "c1ccc2c(-c3ccncc3)c[nH]c2c1", "activity change, negative = cytotoxicity": "-0.974% (inactive)"},
      {"smiles": "COc1cc(/C=N/NC(=O)c2cc(C34CC5CC(CC(C5)C3)C4)[nH]n2)ccc1O", "activity change, negative = cytotoxicity": "3.92% (inactive)"},
      {"smiles": "CCn1c2ccccc2c2cc(/C=N/NC(=O)c3cc(O)cc(O)c3)ccc21", "activity change, negative = cytotoxicity": "-8.8% (inactive)"},
      {"smiles": "Cc1ccccc1CC(=O)NCc1cccnc1", "activity change, negative = cytotoxicity": "-5.15% (inactive)"},
      {"smiles": "Oc1ccccc1C=NN=Cc1c(O)ccc2ccccc12", "activity change, negative = cytotoxicity": "3.24% (inactive)"},
      {"smiles": "c1nc(NCc2ccc3c(c2)OCO3)c2cc(-c3ccoc3)ccc2n1", "activity change, negative = cytotoxicity": "-11.3% (inactive)"},
      {"smiles": "Oc1c(N=NC(=S)Nc2ccccc2F)c2ccccc2n1Cc1ccccc1F", "activity change, negative = cytotoxicity": "12% (inactive)"},
      {"smiles": "CCS(=O)(=O)c1nnnn1-c1ccccc1S(C)(=O)=O", "activity change, negative = cytotoxicity": "-0.286% (inactive)"},
      {"smiles": "O=C1c2ccccc2C(=O)c2cc(N3CCCCC3)ccc21", "activity change, negative = cytotoxicity": "-5.57% (inactive)"},
      {"smiles": "O=C(NC(c1ccc(Cl)cc1)c1cc(Cl)c2cccnc2c1O)c1cccnc1", "note": "(stereo unspecified)", "activity change, negative = cytotoxicity": "15.2% (inactive)"},
      {"smiles": "CC(C)c1cc(NC(=O)c2ccccc2)cc(C(C)C)c1O", "activity change, negative = cytotoxicity": "3.11% (inactive)"},
      {"smiles": "Nc1cc2ccncc2c2ccccc12", "activity change, negative = cytotoxicity": "-17.4% (inactive)"},
      {"smiles": "CC1=C(C)C(OCCCl)N(c2cc(O)c(Cl)cc2F)C1=O", "note": "(stereo unspecified)", "activity change, negative = cytotoxicity": "11.4% (inactive)"},
      {"smiles": "Cc1ccc(N2CCCCn3c2nc2c3c(=O)n(CC(=O)O)c(=O)n2C)cc1", "activity change, negative = cytotoxicity": "5.91% (inactive)"},
      {"smiles": "Nc1ncnc(N2CCc3ccccc32)c1[N+](=O)[O-]", "activity change, negative = cytotoxicity": "5.71% (inactive)"},
      {"smiles": "COc1ccc(-c2cc3c(=O)n(CC(=O)NCCCN4CCN(Cc5ccccc5)CC4)ncn3n2)cc1", "activity change, negative = cytotoxicity": "-1.47% (inactive)"},
      {"smiles": "Cc1ccccc1C(=O)N1CCN(c2ccc(NC(=O)c3cccs3)cc2)CC1", "activity change, negative = cytotoxicity": "12.1% (inactive)"},
      {"smiles": "COc1nc(Nc2nc3ccccc3c(=O)[nH]2)nc2ccc(C)cc12", "activity change, negative = cytotoxicity": "6.13% (inactive)"},
      {"smiles": "COc1ccc2cc3c(N)nn(C(=O)c4ccccc4[N+](=O)[O-])c3nc2c1", "activity change, negative = cytotoxicity": "-10.9% (inactive)"},
      {"smiles": "O=C(O)c1c2c(nc3ccccc13)/C(=C/c1ccc(O)cc1)CC2", "activity change, negative = cytotoxicity": "11.7% (inactive)"},
      {"smiles": "Cc1nn(CCCC(=O)Nc2cccnc2Cl)c(C)c1[N+](=O)[O-]", "activity change, negative = cytotoxicity": "1.66% (inactive)"},
      {"smiles": "COCCN1Cc2cccc(C(=O)N3CCN(c4cc(C)ccc4C)CC3)c2C1=O", "activity change, negative = cytotoxicity": "-7.98% (inactive)"},
      {"smiles": "CCOC(=O)[C@H]1[C@H]2COc3ccc(OC)cc3[C@@H]2N2C(=O)CN(C)C(=O)[C@@]12C", "activity change, negative = cytotoxicity": "0.991% (inactive)"},
      {"smiles": "CCn1nc(C(=O)Nc2nc(-c3ccccn3)cs2)c2ccccc2c1=O", "activity change, negative = cytotoxicity": "5.64% (inactive)"},
      {"smiles": "O=C(CN1C(=O)c2ccccc2S1(=O)=O)c1ccccc1", "activity change, negative = cytotoxicity": "16.5% (inactive)"},
      {"smiles": "COc1cc(C2NC(=O)NC(C)=C2C(=O)OC2CCCC(C)C2)cc(Br)c1O", "note": "(stereo unspecified)", "activity change, negative = cytotoxicity": "1.98% (inactive)"},
      {"smiles": "O=C(c1ccco1)N1CCN(S(=O)(=O)/C=C/c2ccccc2)CC1", "activity change, negative = cytotoxicity": "-2.25% (inactive)"},
      {"smiles": "CCCN(CCC)S(=O)(=O)c1ccc(C(=O)Nc2nnc(-c3cc(OC)cc(OC)c3)o2)cc1", "activity change, negative = cytotoxicity": "2.24% (inactive)"},
      {"smiles": "COc1cc(/C=N/NC(=S)Nc2cccc(C(=O)O)c2)ccc1O", "activity change, negative = cytotoxicity": "13.6% (inactive)"},
      {"smiles": "S=C(N/N=C/c1ccc2ncccc2c1)Nc1cccnc1", "activity change, negative = cytotoxicity": "0.537% (inactive)"},
      {"smiles": "COc1ccc(CNC(=O)N2[C@H]3CC[C@@H]2C=C(c2ccc(F)cc2OCc2ccccc2)C3)cc1OC", "activity change, negative = cytotoxicity": "8.66% (inactive)"},
      {"smiles": "CCOc1cccc(CNc2nnnn2C)c1", "activity change, negative = cytotoxicity": "-0.593% (inactive)"},
      {"smiles": "Cn1c(=O)[nH]c(=O)c2c1nc(CN1CCOCC1)n2CCCc1ccccc1", "activity change, negative = cytotoxicity": "2.77% (inactive)"},
      {"smiles": "O=C(c1ccc(C#CC2(O)CCCCC2)cc1)N1CCN(C(c2ccccc2)c2ccccc2)CC1", "activity change, negative = cytotoxicity": "3.71% (inactive)"},
      {"smiles": "CN(CC(=O)Nc1cccnc1)S(=O)(=O)c1ccc(Br)cc1", "activity change, negative = cytotoxicity": "21.2% (inactive)"},
      {"smiles": "CC1CCN(c2ccc(-c3ccc(NC(=O)C(F)(F)F)cc3)nn2)CC1", "activity change, negative = cytotoxicity": "7.11% (inactive)"},
      {"smiles": "Cc1ccc(-c2cc(N)n3nc(-c4ccc(C)cc4)cc3n2)cc1", "activity change, negative = cytotoxicity": "10.3% (inactive)"},
      {"smiles": "COc1ccc(S(=O)(=O)NC(CC(=O)NCc2ccco2)C(C)C)cc1", "note": "(stereo unspecified)", "activity change, negative = cytotoxicity": "7.05% (inactive)"}
    ]}
  ]
}
